# This is a sample that favours compounds with a hit; in the whole collection about 0.88% have one here.
# APE1 inh: blocks human APE1 abasic DNA cleavage. P27695. recombinant APE1, TAMRA/BHQ-2 abasic DNA cleavage fluorescence. Potency, µM (series often up to 65.8 µM), inactives show top-dose activity change, negative = inhibition, most hits filed as inhibitors. 350,000 compounds, 0.35% hits;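 also: potency is read from the fitted curve at half-maximal effect; plate controls were vehicle for no effect and reference inhibitor for full effect; nearly all actives have a fitted effect of over 55% in size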
#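 Enzyme (0.75 nM final) and test compound are incubated 15 min at room temperature before adding 50 nM quenched THF abasic-site duplex. Cleavage dequenches TAMRA, followed at 525/598 nm over three reads one minute apart.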
# ERG Ets-DNA blk: inhibitors of human ERG Ets domain-DNA interaction; fluorescence polarization, His-ERG Ets domain / labelled DNA; Potency, µM (top dose mostly 76.9 µM), inactives show top-dose FP activity, negative = inhibition, actives largely listed as inhibitors; 370,000 compounds, 0.028% hits; AID 624246; active = well fitted inhibition curve with a large enough effect in the polarisation, with a control signal flat; inconclusive = small, poorly fitted or top-dose-only effect, or effect the other way, or a change in a side signal; inactive = no such curve, though single readings can be large or run the other way; the % refers to the polarisation;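 also: polarization taken with two DNA probes labelled with fluorescein and Texas red; potency is read from the fitted curve at half-maximal effect; % of control where 0% means no effect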
#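 His-tagged ERG Ets domain (1 uM in the protein solution; 300mM KCl, 50mM Tris-HCl, 1mM EDTA, 1mM DTT, pH 7.5) received compound, then a probe mix of 5 nM fluorescein-DNA and 100nM Texas-615-DNA. Fluorescence polarization was read for both dyes.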
# GCN5L2 inh-1: GCN5L2 (KAT2A) acetyltransferase inhibition | Potency, µM (highest dose often 58.9 µM), without a hit: top-dose activity change, negative = inhibition, hits mostly inhibitors | Q92830 | GCN5L2 HAT assay, ThioGlo1 CoA-SH fluorescence | 390,000 compounds, 0.21% hits; also: potency is read from the fitted curve at half-maximal effect; % is scaled to controls: 0 for no effect and ±100 for the full control effect
#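 qHTS, 1536-well. 20nM enzyme, pH 7.5 HEPES/EDTA/Tween-20 buffer; 15 min compound preinc., RT. Start: 75uM H3(1-25), 70uM AcCoA, 50uM ThioGlo1. Read Ex340/Em540 at t=0 (autofluorescence flag) and t=20 min.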
# WRN inhibitor: WRN helicase (human) inhibition | WRN helicase unwinding, fluorescent forked duplex, kinetic | Potency, µM (doses to about 114 µM), for the others: top-dose activity change, negative = inhibition, usual class: inhibitors | 360,000 compounds, 0.46% hits; also: potency is read from the fitted curve at half-maximal effect; % is scaled to controls: 0 for no effect and ±100 for the full control effect; nearly all actives have a fitted effect of over 55% in size
#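 Fluorescence dequenching readout, ex 525 nm/em 598 nm, kinetic mode: forked duplex DNA (100 nM final) with adjacent fluorophore and quencher unwound by WRN (20 nM final) with 2 mM ATP. Compound preincubation 15 min, room temperature.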
# BLM helicase inh: Bloom syndrome helicase (human) inhibition | 350,000 compounds, 0.2% hits | P54132 | Potency, µM (top dose mostly 56.1 µM), inactives show top-dose activity change, negative = inhibition, hits mostly inhibitors | recombinant BLM DNA unwinding, fluorescence dequenching;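 also: potency is read from the fitted curve at half-maximal effect; plate controls were vehicle for no effect and no enzyme for full effect; nearly all actives have a fitted effect of over 35% in size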
# RECQ1 inh-1: blocks DNA unwinding by human RECQ1; Potency, µM (series often up to 57.3 µM), without a hit: top-dose activity, negative = inhibition, hits mostly inhibitors; P46063; 240,000 compounds, 0.54% hits; RECQ1 DNA unwinding, red fluorescence kinetic read;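 also: potency is read from the fitted curve at half-maximal effect; plate controls were vehicle for no effect and no enzyme for full effect; nearly all actives have a fitted effect of over 30% in size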
# Target sequence (P46063 whole entry, looked up): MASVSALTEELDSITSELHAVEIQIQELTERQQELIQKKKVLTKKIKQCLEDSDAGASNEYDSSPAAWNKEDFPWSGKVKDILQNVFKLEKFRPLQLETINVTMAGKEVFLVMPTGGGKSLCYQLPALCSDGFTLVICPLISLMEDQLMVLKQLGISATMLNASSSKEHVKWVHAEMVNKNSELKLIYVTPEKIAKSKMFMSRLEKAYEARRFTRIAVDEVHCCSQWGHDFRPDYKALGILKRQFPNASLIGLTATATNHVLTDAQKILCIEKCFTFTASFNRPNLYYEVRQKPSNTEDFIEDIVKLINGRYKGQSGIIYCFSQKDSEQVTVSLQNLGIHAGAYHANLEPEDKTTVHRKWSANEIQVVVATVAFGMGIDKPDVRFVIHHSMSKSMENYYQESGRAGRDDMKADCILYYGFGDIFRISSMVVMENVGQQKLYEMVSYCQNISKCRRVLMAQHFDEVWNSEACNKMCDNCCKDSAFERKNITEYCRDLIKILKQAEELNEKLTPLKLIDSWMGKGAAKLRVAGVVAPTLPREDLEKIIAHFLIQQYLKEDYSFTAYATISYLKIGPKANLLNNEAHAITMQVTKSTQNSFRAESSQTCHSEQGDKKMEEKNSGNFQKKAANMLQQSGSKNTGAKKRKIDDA
#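 50 nM RECQ1T1 preincubated 15 min with compound in Tris pH 8.0 buffer with MgCl2, DTT, Tween-20 and 2.5 ug/ml poly(dI-dC); started with 200 nM TAMRA/BHQ-2 forked duplex and 2 mM ATP. Unwinding read as fluorescence (525/598 nm), two reads 2 h apart.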
# RECQ1 inh conf: confirmation of human RECQ1 helicase inhibitors. shares compounds with RECQ1 inh-1. RECQ1 helicase DNA unwinding, fluorescence. Potency, µM (doses to about 229 µM), inactives show at the top dose activity change, negative = inhibition, most hits filed as inhibitors. 610 compounds, 28% hits. AID 2708; also: potency is read from the fitted curve at half-maximal effect; % is scaled to controls: 0 for no effect and ±100 for the full control effect; nearly all actives have a fitted effect of over 45% in size
# RECQ1 ADP FP: counter-screen for RECQ1 inhibitors: ADP displacement. shares compounds with RECQ1 inh-1. ADP fluorescence polarization displacement counterscreen. Potency, µM (series often up to 228 µM), for inactives: at the top dose activity change, negative = inhibition, usual class: inhibitors. 530 compounds, 27% hits. AID 2711; also: potency is read from the fitted curve at half-maximal effect; % is scaled to controls: 0 for no effect and ±100 for the full control effect; nearly all actives have a fitted effect of over 45% in size
# RECQ1 inh-2: confirmation of human RECQ1 helicase inhibitors; recombinant RECQ1 DNA unwinding, red fluorescence; 1,100 compounds, 15% hits; Potency, µM (top dose mostly 119 µM), without a hit: at the highest dose activity, negative = inhibition, actives largely listed as inhibitors; shares compounds with RECQ1 inh-1; AID 504841; also: potency is read from the fitted curve at half-maximal effect; % is scaled to controls: 0 for no effect and ±100 for the full control effect; nearly all actives have a fitted effect of over 50% in size
# GCN5L2 inh-2: human KAT2A HAT inhibition, hit confirmation. shares compounds with GCN5L2 inh-1. GCN5L2 HAT, ThioGlo1 CoA fluorescence, 20 min. Potency, µM, actives largely listed as inhibitors. 140 compounds, 70% hits. AID 588347
# * hit, by the source's call; ? = inconclusive; / = no result shown; [ ] = remark or other dose. Unless noted, calls follow the shape of the dose curve; as a rule, active = well fitted curve in the direction sought with a large enough effect; inconclusive = small, poorly fitted or top-dose-only effect, or another doubt; inactive = no such curve, though single readings can be large; an effect the other way counts as inactive or inconclusive.
SMILES,APE1 inh,ERG Ets-DNA blk,GCN5L2 inh-1,WRN inhibitor,BLM helicase inh,RECQ1 inh-1,RECQ1 inh-2,others
O=C(c1ccco1)N(CCC(c1ccccc1)c1ccco1)Cc1ccccc1 (centres undefined),?,2.5%,-25.0%,?,-24.9%,11.2µM*,44.7µM*,RECQ1 inh conf=?;RECQ1 ADP FP=20.3%[91.9 µM]
O=C(Nc1cccc(S(=O)(=O)NC2=NCCC2)c1)c1cc(-c2ccco2)nc2ccccc12,7.94µM*,11.2%,12.6µM*,?,10µM*,11.2µM*,?,RECQ1 inh conf=14.1µM*;RECQ1 ADP FP=39.8µM*;GCN5L2 inh-2=?
CSc1ccccc1NC(=O)c1noc2c1CCC2,35.5µM*,4.0%,?,?,-3.8%,?,?,
CCN(CC)c1ccc(/C=N/OCC(=O)Nc2cccc(C)c2)cc1,4.3%,-6.2%,-7.8%,-28.8%[57.1 µM],-5.6%,?,56.2µM*,
CCOC(=O)Cc1csc(NC(=O)CSc2nnnn2-c2ccc(C)c(C)c2)n1,-2.8%,0.7%,?,-2.3%,0.8%,-1.0%,/,GCN5L2 inh-2=?
CCCC[C@H]1CCCO[C@@](C(=O)NCc2ccc(C)o2)(C(F)(F)F)C1,-2.4%,/,/,/,-3.9%,-0.6%,/,
COC(=O)C1CC1[C@H](NC(=O)c1cccnc1)c1ccccc1 (some centres undefined),0.9%,/,/,/,1.9%,9.8%,/,
O=C(O)CSc1nnc(Cc2ccccc2)n1Cc1ccccc1,0.4%,-3.9%,-2.2%,6.8%,1.4%,1.2%,/,RECQ1 inh conf=12.3%;RECQ1 ADP FP=9.1%
CCN(c1ccc(C)c(C)c1)S(=O)(=O)c1ccc2c(c1)CCN2C(=O)CCC(=O)O,-0.5%,-2.4%,-7.0%,-7.5%,-2.1%,-19.6%,/,RECQ1 inh conf=14.8%;RECQ1 ADP FP=-10.8%
Cc1cccc(C)c1-n1ncc(C(=O)N2CCN(c3ccccc3)CC2)c1C1CCN(C(=O)OC(C)(C)C)CC1,/,-3.6%,-3.8%,/,-1.2%,/,/,
CN(C)c1ccc(NC(=O)COC(=O)c2ccc3c(c2)OCO3)cc1,29.0%,-7.1%,-2.0%,?,/,/,/,
Cc1cccn2c(=O)c3cc(C#N)c(=NC(=O)c4ccco4)n(Cc4ccco4)c3nc12,-4.6%,10.8%,-3.2%,-29.1%[57.1 µM],?,-8.2%,/,
O=C(c1ccc(N2C(=O)C3CCCCC3C2=O)cc1)N1CCCCC1 (centres undefined),1.6%,/,-4.2%,3.3%,0.7%,-0.3%,/,
CC1=NN(c2ccc(N)cc2)C(=O)C1,?,2.5%,-14.0%,44.7µM*,-23.9%,?,-1.6%,
Nc1c(C(=O)N2CCCCC2)sc(=S)n1-c1ccccc1,2.1%,2.5%,?,-8.8%,-13.9%,-16.2%,/,GCN5L2 inh-2=?

# High-throughput results: PubChem, National Center for Advancing Translational Sciences (NCATS)
